Compounds without any hit were thinned out: in the full panel of roughly 83,000, 20% have a hit.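 48-hour exposure, single concentration, 96-well plates; percent growth endpoint where 0 means no net growth. Active: below 10.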 Unmarked numbers belong to inactive results. Activity calls are given as the source filed them.

Test systems include DU-145 prostate; K-562 leukemia; MALME-3M melanoma; MDA-MB-231 breast; RXF 393 renal; SF-268 CNS; SF-295 CNS; SF-539 CNS; UACC-257 melanoma; M14 melanoma; HCT-15 colon; HT29 colon; SNB-75 CNS; SNB-19 CNS; U251 CNS; PC-3 prostate; SK-MEL-5 melanoma; UACC-62 melanoma; LOX IMVI melanoma; SK-MEL-28 melanoma.
Holding throughout (test): NCI-60 one-dose screen, 48 h (100 = growth as untreated, 0 = no growth, -100 = all killed)
Settings in all cases: 10 µM unless noted

For the molecule `COc1cc(-c2csc(NC(=O)Nc3cccc(C(F)(F)F)c3)n2)cc(OC)c1OC`, the growth in the assay with DU-145 prostate was 55.9%; in the assay with K-562 leukemia, 31.6%; with MALME-3M melanoma it was 88.3%; in the assay with MDA-MB-231 breast, 63.8%; with RXF 393 renal, 71.4%; in the assay on SF-268 CNS, 65%. In addition, the growth in the assay on SF-295 CNS was 21.7%; in the assay on SF-539 CNS, 67.1%; in the assay on UACC-257 melanoma it was 83.2%; in the assay on M14 melanoma, 47.8%; with HCT-15 colon it was 30.9%; in the assay on HT29 colon it was 62.6%. Besides, the growth was 62.4% in the assay on SNB-75 CNS; 46.1% with SNB-19 CNS; 34.1% in the assay with U251 CNS; 18.6% in the assay with PC-3 prostate; 28.7% in the assay with SK-MEL-5 melanoma; 40% in the assay with UACC-62 melanoma. The growth was 62.3% with LOX IMVI melanoma and 72.8% with SK-MEL-28 melanoma.
In the case of `CNC(=O)c1cc(Oc2ccc(NC(=O)c3nc(S(C)(=O)=O)sc3-c3ccc(F)cc3)cc2)ccn1`, the growth with DU-145 prostate is -57.5% (active); in the assay on K-562 leukemia it was 86.8%; in the assay on MALME-3M melanoma, 94.5%; in the assay on MDA-MB-231 breast it was 119%; with RXF 393 renal it was 104%; in the assay with SF-268 CNS, 98.8%. Also, the growth was 95.3% in the assay on SF-295 CNS; 97.4% in the assay on SF-539 CNS; 65.7% in the assay with UACC-257 melanoma; 87.8% in the assay on M14 melanoma; 86.4% in the assay on HCT-15 colon; 4.79% (active) in the assay with HT29 colon. Further, the growth was 113% with SNB-75 CNS; 84.4% in the assay with SNB-19 CNS; 86.6% in the assay with U251 CNS; 71.1% with PC-3 prostate; 90.3% with SK-MEL-5 melanoma; 93.3% in the assay on UACC-62 melanoma. The growth with LOX IMVI melanoma is 45.7%; in the assay on SK-MEL-28 melanoma, 57.9%.
As for `C=CCn1c(C)nc2cc(Nc3nc(N4CCOCC4)nc4nc[nH]c34)ccc21`, the growth was 109% with DU-145 prostate; 71% in the assay on K-562 leukemia; 97.7% in the assay on MALME-3M melanoma; 77.7% in the assay on MDA-MB-231 breast; 85.1% in the assay on RXF 393 renal; 99% with SF-268 CNS. For the same molecule, the growth is 85% in the assay on SF-295 CNS; 87.3% with SF-539 CNS; 94% in the assay with UACC-257 melanoma; 97% with M14 melanoma; 90.9% in the assay on HCT-15 colon; 99.7% in the assay on HT29 colon. For the same molecule, the growth in the assay on SNB-75 CNS was 80.4%; in the assay on SNB-19 CNS, 95.4%; with U251 CNS, 91.3%; in the assay on PC-3 prostate it was 79.9%; in the assay on SK-MEL-5 melanoma, 96.2%; in the assay on UACC-62 melanoma, 88.9%. Further, the growth in the assay on LOX IMVI melanoma was 95.2%; in the assay on SK-MEL-28 melanoma, 102%.
Regarding `CCOC(=O)C(=CNc1ccccc1Cl)C(=O)OCC`, the growth in the assay on DU-145 prostate was 107%; with K-562 leukemia, 54.3%; with MALME-3M melanoma, 140%; in the assay with MDA-MB-231 breast, 104%; with RXF 393 renal, 100%; with SF-268 CNS, 94.3%. The growth in the assay on SF-295 CNS was 89.9%; with SF-539 CNS, 102%; with UACC-257 melanoma, 103%; in the assay with M14 melanoma, 113%; with HCT-15 colon it was 88.2%; in the assay on HT29 colon it was 89.1%. Moreover, the growth in the assay with SNB-75 CNS was 108%; in the assay with SNB-19 CNS, 97.1%; in the assay with U251 CNS, 94.5%; in the assay on PC-3 prostate, 95.8%; with SK-MEL-5 melanoma, 77.1%; with UACC-62 melanoma, 72.4%. For the same molecule, the growth was 95.8% in the assay with LOX IMVI melanoma and 116% with SK-MEL-28 melanoma.
On to `O=C(Nc1ccc2[nH]c3ccccc3c2c1)c1ccccc1Cl`, for which the growth in the assay on DU-145 prostate is 75%; with K-562 leukemia, 10% (active); in the assay with MALME-3M melanoma, 35.3%; in the assay with MDA-MB-231 breast it was 40.3%; with RXF 393 renal it was 26.5%; in the assay on SF-268 CNS, 63%. Further, the growth with SF-295 CNS was 10.7%; in the assay with SF-539 CNS it was 51.7%; in the assay on UACC-257 melanoma it was 83.1%; in the assay with M14 melanoma, 26.2%; in the assay with HCT-15 colon, 31.7%; in the assay with HT29 colon, 1.78% (active). Also, the growth with SNB-75 CNS was 59.1%; in the assay with SNB-19 CNS, 82.9%; in the assay with U251 CNS, 32.6%; with PC-3 prostate, 54.1%; in the assay on SK-MEL-5 melanoma, 30.3%; in the assay on UACC-62 melanoma, 56.4%. The growth was 33.9% in the assay with LOX IMVI melanoma and 57.8% with SK-MEL-28 melanoma.
As to `N#Cc1c(NN)n(C2OC(CO)C(O)C2O)c2ncnc(N)c12` (stereo not given), the growth is -0.273% (active) with DU-145 prostate; -46.1% (active) with K-562 leukemia; -9.07% (active) in the assay with MALME-3M melanoma; 15.2% in the assay with MDA-MB-231 breast; -53.1% (active) in the assay on RXF 393 renal; 15.1% with SF-268 CNS. For the same molecule, the growth with SF-295 CNS was 56.9%; in the assay on SF-539 CNS, -5.9% (active); in the assay with UACC-257 melanoma it was -26.3% (active); in the assay on M14 melanoma, -18.3% (active); in the assay on HCT-15 colon, 3.17% (active); with HT29 colon, 4.15% (active). The growth with SNB-75 CNS was 35.2%; in the assay on SNB-19 CNS it was 54.7%; in the assay on U251 CNS, 34.5%; with PC-3 prostate it was 6.48% (active); in the assay on SK-MEL-5 melanoma, -67.5% (active); with UACC-62 melanoma it was -39.3% (active). The growth with LOX IMVI melanoma was -4.81% (active); in the assay with SK-MEL-28 melanoma, -15.1% (active).
Consider `C[C@@H]1C[C@H](N)C[C@H](c2ccncc2NC(=O)c2ccc(F)c(-c3c(F)cccc3F)n2)C1`, for which the growth in the assay on DU-145 prostate was 80.4%; in the assay with K-562 leukemia, 11.4%; in the assay with MALME-3M melanoma, -20.6% (active); in the assay on MDA-MB-231 breast, 59.1%; in the assay on RXF 393 renal it was 23.2%; with SF-268 CNS, 58.9%. In addition, the growth in the assay on SF-295 CNS is 71.9%; in the assay with SF-539 CNS, 70.2%; with UACC-257 melanoma, -69.4% (active); with M14 melanoma, -30.8% (active); with HCT-15 colon it was 52.4%; in the assay on HT29 colon, 10.9%. Also, the growth in the assay with SNB-75 CNS is 40.5%; in the assay with SNB-19 CNS it was 69.3%; with U251 CNS, 42.6%; with PC-3 prostate, 24.2%; with SK-MEL-5 melanoma, -59.8% (active); in the assay with UACC-62 melanoma, 25.3%. In addition, the values for the growth in the assay on LOX IMVI melanoma and in the assay on SK-MEL-28 melanoma were 33.1% and 12.2%, respectively.
In the case of `O=C1/C(=C\c2cccn2C(=O)c2ccccc2)c2ccccc2N1c1c(Cl)cccc1Cl`, the growth in the assay with DU-145 prostate is 102%; with K-562 leukemia it was 17.4%; with MALME-3M melanoma, 82.6%; in the assay with MDA-MB-231 breast it was 74.6%; in the assay with RXF 393 renal, 71.7%; in the assay with SF-268 CNS it was 66.9%. Also, the growth in the assay on SF-295 CNS was 97.6%; in the assay on SF-539 CNS, 79.4%; in the assay with UACC-257 melanoma, 90.7%; in the assay on M14 melanoma, 76%; with HCT-15 colon, 64.7%; in the assay on HT29 colon, 70%. The growth was 71.9% with SNB-75 CNS; 87.7% with SNB-19 CNS; 72.8% with U251 CNS; 73.9% with PC-3 prostate; 83% with SK-MEL-5 melanoma; 59.1% with UACC-62 melanoma. Also, the growth with LOX IMVI melanoma was 37.5%; in the assay with SK-MEL-28 melanoma, 74.1%.
Turning to `COc1ccc(-c2nc(-c3ccccc3OCc3ccccc3OC)nc(C)c2C(C)=O)cc1`, the growth with DU-145 prostate is 92.8%; in the assay with K-562 leukemia, 81.6%; in the assay with MALME-3M melanoma it was 92.5%; in the assay with MDA-MB-231 breast, 64.3%; with RXF 393 renal, 92.6%; in the assay with SF-268 CNS it was 94.7%. Also, the growth is 91.8% with SF-295 CNS; 101% with SF-539 CNS; 96% in the assay with UACC-257 melanoma; 84.2% in the assay with M14 melanoma; 78.9% with HCT-15 colon; 56.9% with HT29 colon. Moreover, the growth was 83.8% in the assay on SNB-75 CNS; 93.7% in the assay with SNB-19 CNS; 90.2% in the assay with U251 CNS; 56.8% in the assay on PC-3 prostate; 91.3% with SK-MEL-5 melanoma; 54.7% with UACC-62 melanoma. Moreover, the growth with LOX IMVI melanoma is 98.7%; with SK-MEL-28 melanoma it was 101%.
`COc1ccc([C@@H]2[C@@H](Cl)C(=O)N2c2cc(OC)c(OC)c(OC)c2)cc1C`: the growth in the assay with DU-145 prostate is 12.9%; in the assay on K-562 leukemia, 9.59% (active); in the assay on MALME-3M melanoma, 76%; in the assay on MDA-MB-231 breast, 18.3%; in the assay with RXF 393 renal, 19.8%; in the assay with SF-268 CNS, 30.2%. Further, the growth in the assay on SF-295 CNS is 15.7%; in the assay with SF-539 CNS, 3.27% (active); in the assay with UACC-257 melanoma, 80.7%; in the assay with M14 melanoma, 11.7%; in the assay on HCT-15 colon, 15.8%; with HT29 colon it was 11.1%. The growth with SNB-75 CNS was 75.6%; in the assay with SNB-19 CNS it was 33.6%; in the assay on U251 CNS, 12.9%; in the assay with PC-3 prostate it was 28.9%; in the assay with SK-MEL-5 melanoma it was -13.8% (active); in the assay with UACC-62 melanoma it was 35.3%. Further, the growth in the assay on LOX IMVI melanoma is 24.4%; with SK-MEL-28 melanoma, 70.7%.
For `CC(C)(C)CC(C)(C)NCc1cc(C(C)(C)C)cc(CNC(C)(C)CC(C)(C)C)c1O`, the growth was 66.6% with DU-145 prostate; 3.08% (active) in the assay with K-562 leukemia; 51% in the assay with MALME-3M melanoma; 23.3% in the assay on MDA-MB-231 breast; 76.2% in the assay on RXF 393 renal; 85.2% with SF-268 CNS. The growth in the assay on SF-295 CNS was 57.7%; in the assay with SF-539 CNS, 83.8%; in the assay with UACC-257 melanoma, 75.3%; in the assay on M14 melanoma it was 70.1%; in the assay on HCT-15 colon it was 56.8%; in the assay with HT29 colon it was 11.1%. Besides, the growth in the assay on SNB-75 CNS is 60.8%; in the assay with SNB-19 CNS, 77.2%; in the assay with U251 CNS, 49.7%; with PC-3 prostate, 47.9%; with SK-MEL-5 melanoma, 36.8%; with UACC-62 melanoma, 82.9%. Besides, the growth was 45.6% in the assay with LOX IMVI melanoma and 80.5% with SK-MEL-28 melanoma.
